Records with an inconclusive call do not appear. Where a call stands in place of a potency, no number is given. A number with no mark means an inactive call. Calls of active or inactive are those of the source. The call rests on the fitted dose curve; in most records, active means well fitted cell-killing curve with a large enough effect; inconclusive means small, poorly fitted or top-dose-only effect, or effect the other way; inactive means no such curve, though single readings can be large or run the other way.
Columns and labels:
[1] = Viability qHTS for spleen associated tyrosine kinase inhibitor (SYKi) naive MV4-11 cells (AID 1963823); further: nearly all actives have a fitted effect of over 40% in size
Method in brief: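 Viability of MV4-11 AML cells lacking prior SYK inhibitor exposure is scored by CellTiter-Glo luminescence following 72 hr compound incubation at 37 C, 5% CO2, seeded at 500 cells per well.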

[2] = Viability qHTS for spleen associated tyrosine kinase inhibitor (SYKi) drug resistant MV4-11 cells (AID 1963824); further: nearly all actives have a fitted effect of over 35% in size
Method in brief: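 CellTiter-Glo luminescence, read 10 min after reagent addition, reports viability after a 72 hr compound exposure. Cells are an MV4-11 line made resistant to SYK inhibition, seeded at 500 per well onto compound-containing plates.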
Potency means the concentration at half of the fitted maximal effect.

SMILES | Potency [1] | Potency [2] | viability (% of control) [1] | viability, % of control [2]
CC/C(=C(\c1ccc(O)cc1)c1ccc(OCCNC)cc1)c1ccccc1 | inactive | inactive |  | 
Nc1nc(Cl)nc2c1ncn2C1OC(CO)C(O)C1F (stereo unspecified) | 0.116 µM (active) | 0.13 µM (active) |  | 
CC1CCCCN1CCCOC(=O)c1ccc(OC2CCCCC2)cc1 (stereo unspecified) | 8.41 µM (active) | 13.3 µM (active) |  | 
COc1ccc(/C=C/C(=O)O[C@@H]2[C@@H](O)[C@H](C)O[C@@H](O[C@H]3[C@@H]4C=CO[C@@H](O[C@H]5O[C@@H](CO)[C@H](O)[C@@H](O)[C@@H]5O)[C@@H]4[C@@]4(CO)O[C@@H]34)[C@@H]2OC(C)=O)cc1 | inactive | inactive |  | 
C/C(=C/CO)CC[C@@H]1[C@@]2(C)CCC[C@](C)(C(=O)O)C2CC[C@@]1(C)O (stereo partly specified) | inactive | inactive |  | 
CC1COC(Nc2ccc3ncnc(Nc4ccc(OCc5nccs5)c(Cl)c4)c3c2)=N1 (stereo unspecified) | 9.2 µM (active) | 9.2 µM (active) |  | 
CC1(C)CC[C@]2(C(=O)O[C@@H]3O[C@H](CO)[C@@H](O)[C@H](O)[C@H]3O)CC[C@]3(C)C(=CCC4[C@@]5(C)CC[C@H](O[C@@H]6O[C@H](C(=O)O)[C@@H](O)[C@H](O)[C@H]6OC6OC(CO)C(O)C(O)C6O)C(C)(C)C5CC[C@]43C)[C@@H]2C1 (stereo partly specified) |  |  | 89.4% [at 9.25 µM] | 91% [at 9.25 µM]
C[C@H]1/C=C/C=C/C=C/C=C/C=C/[C@@H](O)[C@H](C(=O)O)[C@H](O)C[C@H](O)CCC[C@H](O)C[C@H](O)C[C@H](O)[C@@H](C)C(=O)O[C@@H]1C | inactive | inactive |  | 
OC[C@H]1O[C@@H](OCc2ccccc2)[C@H](O[C@@H]2OC[C@@H](O)[C@H](O)[C@H]2O)[C@@H](O)[C@@H]1O | inactive | inactive |  | 
CC(C)C[C@H](NC(=O)CNC(=O)OCc1ccccc1)C(=O)N[C@@H](Cc1ccccc1)C(=O)CCl | 18.4 µM (active) | 8.2 µM (active) |  | 
COC(=O)C1=COC(OC2OC(CO)C(O)C(O)C2O)C2C(C)C(OC(=O)/C=C/c3ccc(O)cc3)C(O)C12 (stereo unspecified) | inactive | inactive |  | 
C[C@@H]1O[C@@H](OC[C@H]2O[C@@H](OCCc3ccccc3)[C@H](O)[C@@H](O)[C@@H]2O)[C@H](O)[C@H](O)[C@H]1O | inactive | inactive |  | 
COc1cc(C)c(C(=O)NC2C(C)OC(OC3CCC(C)C4C3C=C(C)C3/C(C)=C\CC/C(C)=C/C5(C)C=C(C(=O)O)C(C)CC56OC(=O)/C(=C(\O)C34C)C6=O)C(O)C2(C)O)c(O)c1 (stereo unspecified) |  |  | 82.6% [at 9.25 µM] | 77% [at 9.25 µM]
C/C(=N\N=C(N)N)c1cc(NC(=O)CCCCCCCCC(=O)Nc2cc(/C(C)=N/N=C(N)N)cc(/C(C)=N/N=C(N)N)c2)cc(/C(C)=N/N=C(N)N)c1 | 18.4 µM (active) | 9.2 µM (active) |  | 
CC(O)(CC(=O)O)CC(=O)OCc1ccc(O[C@@H]2O[C@H](CO)[C@@H](O)[C@H](O)[C@H]2O)cc1 (stereo partly specified) | inactive | inactive |  | 
CC(=O)NCCNc1cc(Cl)nn2c(-c3cccc(S(=O)(=O)N(C)C)c3)c(C)nc12 | 1.46 µM (active) | 1.64 µM (active) |  | 
COc1ccc2c(c1)O[C@H](O[C@@H]1O[C@H](CO)[C@@H](O)[C@H](O)[C@H]1O)C(=O)N2 | inactive | inactive |  | 
C=C1[C@@H]2[C@H]3OC(=O)C(=C)[C@@H]3CC[C@@](C)(O)[C@@H]2C[C@@H]1O[C@@H]1O[C@H](CO)[C@@H](O)[C@H](O)[C@H]1O | inactive | inactive |  | 
CC(=O)/C=C/[C@H]1[C@](C)(O)[C@@H](O)[C@H](O)C2C(C)(C)CCC[C@@]21C (stereo partly specified) | inactive | inactive |  | 
CSc1nc(N)cc(Oc2ccc(-c3nc(Nc4cccc(C(F)(F)F)c4)n[nH]3)cc2)n1 | 1.16 µM (active) | 1.03 µM (active) |  | 
COC(=O)C1=COC(O[C@@H]2O[C@H](CO)[C@@H](O)[C@H](O)[C@H]2O)[C@@H]2[C@@](C)(O)[C@@H](OC(=O)/C=C/c3ccccc3)C[C@]12O (stereo partly specified) | inactive | inactive |  | 
C1CCC[C@H]2CCCN3CC[C@@H](CCCCCC[C@@H]4CCCN5CC[C@@H](CC1)O[C@@H]45)O[C@@H]23 |  |  | 90.7% [at 0.177 µM] | 87.9% [at 0.177 µM]
C=C(C)C(=O)O[C@H]1[C@H]2C(=C)C(=O)O[C@@H]2C[C@@H](C)[C@@H]2O[C@@H]2C(=O)[C@](C)(O)[C@@H]1OC(=O)C(=C)C | 1 µM (active) | 1 µM (active) |  | 
